What is called Inhibition is the relative decrease from the control value, in per cent.

The record followed here is ChEMBL document CHEMBL4513146, “CO-ADD screening of Karazin Kharkiv National University (Ukraine) compounds”.

In one assay the test system is Klebsiella pneumoniae. Particulars: Concentration 32 ug.mL-1;; ASSAY_TEST Inhibition of Bacterial Growth; detection method Absorption (OD600); MEDIA CAMHB; plate type 384well; NBS; CORNING #3640; time 18 hr.
For another assay, the system named is Candida albicans. Particulars: Concentration 32 ug.mL-1; ASSAY_TEST Inhibition of Fungal Growth; detection method Absorption (OD530).
The next assay concerns Cryptococcus neoformans. Particulars: Concentration 32 ug.mL-1; ASSAY_TEST Inhibition of Fungal Growth; detection method Resazurin; Absorption (OD600-OD570); plate type 384well; NBS; CORNING #3640. In general terms: Resazurin is reduced to fluorescent resorufin, in cell work by metabolically active cells.

Measured potencies and affinities stand elsewhere.

As for `CCC(Sc1nnc2c(=O)n(-c3ccc(C)c(C)c3)ccn12)C(=O)Nc1ccccc1C` (stereo not given), the Inhibition in the assay with Klebsiella pneumoniae is reported as 15.08%; in the assay on Candida albicans it was 1%; in the assay on Cryptococcus neoformans it was -9.85%.
For `C=Cc1ccc(Cn2nc3c(=O)n(-c4cccc(Cl)c4C)ccn3c2=O)cc1` the same measures were -0.98%, -0.15% and -8.23%.
For `COC(=O)c1ccccc1NC(=O)Cn1nc2c3cc(-c4ccc(OC)cc4)nn3ccn2c1=O` the same measures were 20.11%, 0.77% and -26.84%.
Turning to `O=C(CSc1nc2ccccc2n2c(-c3ccccc3)nnc12)Nc1ccc(Br)cc1`, the figures for the Inhibition with Klebsiella pneumoniae, with Candida albicans and in the assay on Cryptococcus neoformans were 12.64%, 10.16% and -26.76%, respectively.
In the same order, the values of `Cc1nnc2ccc(S(=O)(=O)N(Cc3ccccc3F)c3cc(F)cc(F)c3)cn12` are -4.61%, 2.54% and -9.43%.
In the same order, the values of `COc1ccc(-c2cc3c4nn(CC(=O)Nc5ccccc5OC)c(=O)n4ccn3n2)cc1` are 7.14%, 0.94% and -14.32%.
In the same order, the values of `O=C(Cn1nc2c(N3CCOCC3)nc3ccccc3n2c1=O)Nc1ccccc1Br` are 11.27%, 1.17% and -27.52%.
In the case of `CCOc1ccccc1CNC(=O)CCc1nnc2ccc(-c3ccc(C)cc3)nn12`, the Inhibition with Klebsiella pneumoniae is reported as 6.87%; with Candida albicans, 2.37%; in the assay with Cryptococcus neoformans it was -5.38%.
For the molecule `CC(C)CCn1c(=O)c2ccc(C(=O)NC3CCCC3)cc2n2c(=S)[nH]nc12`, the Inhibition in the assay on Klebsiella pneumoniae is given as -1.87%; in the assay on Candida albicans, 0.86%; in the assay on Cryptococcus neoformans, -11.12%.
Regarding `COc1cccc(N(Cc2ccc(F)cc2)S(=O)(=O)c2ccc3nncn3c2)c1`, the Inhibition with Klebsiella pneumoniae was -3.46%; with Candida albicans, 1.11%; with Cryptococcus neoformans it was -15.36%.
